These results are taken from PubChem BioAssay (Tox21).

A number with no mark means an inactive call. Results filed as inconclusive are left out. Activity calls are given as the source filed them. Unless noted, the call rests on the fitted dose curve; in most records, active means well fitted curve in the direction sought with a large enough effect in the repeat runs; inconclusive means weak or mixed curves; inactive means no such curve, though single readings can be large; an effect the other way counts as inactive or inconclusive.

Test [1] is described as follows: qHTS assay to test for compound auto fluorescence at 535 nm (green) in HEK293 cells (AID 720680). (In qHTS, concentration-response curves come from the screen itself.)
A short description of test [2]: qHTS assay to test for compound auto fluorescence at 460 nm (blue) in HEK293 cell free culture (AID 720681). The gist of the method:
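Compounds were added to cell-free DMEM with 10% FBS and fluorescence read directly. The blue channel used 405 nm excitation and 460 nm emission, with triamterene as the reference fluorophore.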

Test [3] is described as follows: qHTS assay to test for compound auto fluorescence at 535 nm (green) in HEK293 cell free culture (AID 720682). Put shortly: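 Green-channel intensity (Ex/Em 485/535 nm) was recorded from compound-treated wells containing only DMEM with 10% FBS. Fluorescein provided the equivalency standard.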
A short description of test [4]: qHTS assay to test for compound auto fluorescence at 590 nm (red) in HEK293 cell free culture (AID 720683). The gist of the method:
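Cell-free wells of DMEM with 10% FBS received compound, and intrinsic fluorescence was read at excitation/emission 540/590 nm. Values expressed as equivalence to Rose Bengal sodium.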

Test [5] can be described thus: qHTS assay to test for compound auto fluorescence at 590 nm (red) in HepG2 cell free culture (AID 720684). Put shortly:
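Rose Bengal sodium served as the reference for red signal. Test compounds were dispensed into serum-containing MEM (10% FBS) without cells, and plates were read at 540/590 nm.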

The nature of test [6]: qHTS assay to test for compound auto fluorescence at 460 nm (blue) in HepG2 cell free culture (AID 720685). The gist of the method: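 Cell-free plates of MEM plus 10% FBS received 23 nL compound or DMSO vehicle; blue-channel (405/460 nm) intensity scored against triamterene as reference fluorophore.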
Test [7] in a line: qHTS assay to test for compound auto fluorescence at 535 nm (green) in HepG2 cell free culture (AID 720686).
The nature of test [8]: qHTS assay to test for compound auto fluorescence at 460 nm (blue) in HepG2 cells (AID 720687). Put shortly:
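HepG2 cells in MEM with 10% FBS, attached overnight at 37 C, were exposed to compound or DMSO for 1 hr at 37 C, 5% CO2. Blue fluorescence was read at 405/460 nm, with triamterene as reference fluorophore.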

Test [9] is described as follows: qHTS assay to identify small molecule antagonists of the glucocorticoid receptor (GR) signaling pathway - cell viability counter screen (AID 720693). Further: nearly all actives have a fitted effect of over 55% in size.
A short description of test [10]: qHTS assay for identifying genotoxic compounds that show differential cytotoxicity against isogenic chicken DT40 cell lines with known DNA damage response pathways - wild type cell line (AID 743012). Further: nearly all actives have a fitted effect of over 60% in size. Further: potency means the concentration at half of the fitted maximal effect. The gist of the method:
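Endpoint: CellTiter-Glo luminescence, 30 min RT. Cells: wild type DT40, 300/well. Exposure: compounds in DMSO, 40 h, 37 C/5% CO2, after ~0.5 h pre-incubation.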

Test [11] in a line: qHTS assay for identifying genotoxic compounds that show differential cytotoxicity against isogenic chicken DT40 cell lines with known DNA damage response pathways - Rev3 mutant cell line (AID 743014). Further: nearly all actives have a fitted effect of over 55% in size. Further: potency means the concentration at half of the fitted maximal effect.
The nature of test [12]: qHTS assay to identify small molecule antagonists of the androgen receptor (AR) signaling pathway - cell viability counter screen (AID 743033; further: nearly all actives have a fitted effect of over 45% in size).
In test [13] the target is Androgen receptor (Homo sapiens) (UniProt P10275). The experiment in a line: qHTS assay to identify small molecule antagonists of the androgen receptor (AR) signaling pathway (AID 743035; active means well fitted inhibition curve with a large enough effect in the signal ratio in the repeat runs, not every such curve was filed as active; the % refers to the signal ratio). The gist of the method:
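R1881 agonist challenge of a HEK293 UAS-beta-lactamase AR reporter line in the presence of compound (16 h, 37C); signal taken as FRET fluorescence after 2 h with LiveBLAzer B/G substrate at room temperature.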

The target is the same in test [14]. The experiment in a line: qHTS assay to identify small molecule agonists of the androgen receptor (AR) signaling pathway (AID 743036; active means well fitted activation curve with a large enough effect in the signal ratio in the repeat runs, with a control signal flat, not every such curve was filed as active; the % refers to the signal ratio). The gist of the method: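 Cell-based FRET reporter assay: HEK293 line with a UAS-beta-lactamase construct, compounds added in DMSO, 16 h exposure at 37C, then 2 h substrate step at room temperature and fluorescence intensity read.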

For test [15] the target is unchanged. The experiment in a line: qHTS assay to identify small molecule agonists of the androgen receptor (AR) signaling pathway using the MDA cell line (AID 743040; further: nearly all actives have a fitted effect of over 20% in size). Put shortly: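 Luciferase read-out, ONE-Glo, 30 min RT. Cells: MDA-kb2 AR-luc, MMTV promoter with AR and GR response elements. Compound exposure 16 h, 37C, 0% CO2, after 5 h pre-incubation. qHTS agonist mode.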

A short description of test [16]: qHTS assay to identify small molecule antagonists of the androgen receptor (AR) signaling pathway using the MDA cell line - cell viability counter screen (AID 743041; further: nearly all actives have a fitted effect of over 45% in size). Put shortly: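 Cytotoxicity counter screen: MDA-kb2 AR-luc cells, compound + R1881, 16 h, 37C, 0% CO2; CellTiter-Fluor added at 15.5 h, fluorescence read after 30 min.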
The target in test [17] is Androgen receptor (Homo sapiens) (UniProt P10275). The experiment in a line: qHTS assay to identify small molecule antagonists of the androgen receptor (AR) signaling pathway using the MDA cell line (AID 743042; further: nearly all actives have a fitted effect of over 55% in size). Put shortly: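 MDA-kb2 breast carcinoma cells carrying MMTV-luciferase (AR/GR responsive) were co-treated with compounds and the agonist R1881 for 16 h at 37C. Inhibition read as ONE-Glo luminescence; CellTiter-Fluor fluorescence measured in parallel for cytotoxicity.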
Androgen receptor (Homo sapiens), sequence (P10275 whole entry, looked up): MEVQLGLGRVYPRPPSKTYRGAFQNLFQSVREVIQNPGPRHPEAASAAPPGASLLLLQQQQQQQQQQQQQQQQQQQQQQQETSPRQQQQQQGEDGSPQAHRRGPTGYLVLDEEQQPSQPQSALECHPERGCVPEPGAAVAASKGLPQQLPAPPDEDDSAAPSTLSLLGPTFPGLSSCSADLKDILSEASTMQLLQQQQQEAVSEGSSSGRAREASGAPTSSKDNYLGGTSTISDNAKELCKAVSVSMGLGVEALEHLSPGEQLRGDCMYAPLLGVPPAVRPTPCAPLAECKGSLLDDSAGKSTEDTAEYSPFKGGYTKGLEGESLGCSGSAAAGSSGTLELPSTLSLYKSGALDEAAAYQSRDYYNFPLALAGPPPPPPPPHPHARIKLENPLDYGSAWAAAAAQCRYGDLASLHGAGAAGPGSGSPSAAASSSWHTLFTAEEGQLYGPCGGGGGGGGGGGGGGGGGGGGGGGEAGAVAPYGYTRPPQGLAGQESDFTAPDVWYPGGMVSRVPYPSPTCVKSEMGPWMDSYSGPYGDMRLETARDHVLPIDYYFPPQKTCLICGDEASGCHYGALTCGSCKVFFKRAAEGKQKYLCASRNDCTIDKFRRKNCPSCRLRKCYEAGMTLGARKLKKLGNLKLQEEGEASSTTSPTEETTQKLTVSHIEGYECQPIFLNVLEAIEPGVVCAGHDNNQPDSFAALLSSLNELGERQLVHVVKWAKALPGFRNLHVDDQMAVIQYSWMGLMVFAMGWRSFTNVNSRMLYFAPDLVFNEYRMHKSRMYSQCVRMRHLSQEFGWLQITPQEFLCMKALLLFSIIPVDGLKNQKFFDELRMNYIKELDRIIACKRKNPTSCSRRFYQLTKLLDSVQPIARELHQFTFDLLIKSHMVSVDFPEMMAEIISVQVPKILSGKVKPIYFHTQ

Test [18] in a line: qHTS assay for identifying genotoxic compounds that show differential cytotoxicity against isogenic chicken DT40 cell lines with known DNA damage response pathways - Rad54/Ku70 mutant cell line (AID 743015). Further: nearly all actives have a fitted effect of over 60% in size. Further: potency means the concentration at half of the fitted maximal effect.
Test [19] deals with Glucocorticoid receptor (Homo sapiens) (UniProt P04150). As to the kind of experiment: qHTS assay to identify small molecule antagonists of the glucocorticoid receptor (GR) signaling pathway (AID 720692; active means well fitted inhibition curve with a large enough effect in the signal ratio in the repeat runs, not every such curve was filed as active; the % refers to the signal ratio). Put shortly:
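Tox21 10K library screened in concentration-response for blockade of dexamethasone (5 nM final)-induced GRE-bla reporter activity in HeLa cells; 18 h treatment, fluorescence read.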

Test [20] has the same target. As to the kind of experiment: qHTS assay to identify small molecule agonists of the glucocorticoid receptor (GR) signaling pathway (AID 720691; active means well fitted activation curve with a large enough effect in the signal ratio in the repeat runs, not every such curve was filed as active; the % refers to the signal ratio; further: potency means the concentration at half of the fitted maximal effect). Put shortly: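 Measures GR pathway activation through a GRE-beta-lactamase reporter stably integrated in HeLa cells, with 18 h compound treatment at 37 C and fluorescence detection using a FRET substrate.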
On the % scale 0 is the no-effect control and ±100 the full control effect.

Glucocorticoid receptor (Homo sapiens), sequence (P04150 whole entry, looked up): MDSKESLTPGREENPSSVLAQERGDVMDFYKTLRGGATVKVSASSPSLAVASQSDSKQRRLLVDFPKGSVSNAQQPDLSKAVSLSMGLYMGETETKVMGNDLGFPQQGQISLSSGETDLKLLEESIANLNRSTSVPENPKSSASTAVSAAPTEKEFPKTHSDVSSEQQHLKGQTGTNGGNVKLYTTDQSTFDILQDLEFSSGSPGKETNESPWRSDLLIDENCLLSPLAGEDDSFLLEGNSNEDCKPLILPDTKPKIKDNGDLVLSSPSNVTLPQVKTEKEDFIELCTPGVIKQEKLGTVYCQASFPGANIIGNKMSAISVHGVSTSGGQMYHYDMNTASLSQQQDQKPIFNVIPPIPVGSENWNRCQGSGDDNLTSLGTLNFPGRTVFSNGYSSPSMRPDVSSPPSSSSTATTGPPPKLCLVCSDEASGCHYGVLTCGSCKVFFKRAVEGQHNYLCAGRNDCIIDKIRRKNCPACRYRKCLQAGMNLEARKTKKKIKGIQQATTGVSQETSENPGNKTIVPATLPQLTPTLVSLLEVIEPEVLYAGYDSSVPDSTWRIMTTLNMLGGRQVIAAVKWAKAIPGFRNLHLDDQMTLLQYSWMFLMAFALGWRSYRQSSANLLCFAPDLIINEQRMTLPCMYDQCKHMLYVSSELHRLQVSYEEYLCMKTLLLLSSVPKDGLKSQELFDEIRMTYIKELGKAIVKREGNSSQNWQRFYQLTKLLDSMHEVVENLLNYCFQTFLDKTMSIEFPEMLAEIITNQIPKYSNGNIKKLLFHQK

For the molecule `CC(S)C(=O)NCC(=O)O` (stereo not drawn), the result in [1], in test [2], in test [3], in test [4], in test [5] and in test [6] was inactive. Further, the call in test [7], in [8], in [9], in [14] and in test [15] was inactive. Moreover, the Potency entry in test [10], in test [11], in test [12], in [13], in test [16] and in test [17] was “inactive” in each case.

Consider `CCOC(=O)c1ncn2c1CN(C)C(=O)c1cc(F)ccc1-2`, for which the molecule was called inactive in [1], in [2], in test [3], in [4], in [5] and in [6]. The result in [7], in [8], in test [9], in test [14] and in test [15] was inactive. For the same molecule, the Potency entry in [10], in test [11], in test [18], in test [12], in test [13] and in [16] was “inactive” throughout. Besides, in [17], the Potency result is “inactive”.

Consider `COc1cc2c(cc1OC)[C@@H]1CC(=O)[C@@H](CC(C)C)CN1CC2`, for which the molecule was classed as inactive in [1], in [2], in test [3], in test [4], in test [5] and in test [6]. The result in test [7], in [8] and in test [9] was inactive. The Potency in [10] is 23.7 µM (active); in [11], 21.1 µM (active); in [18], 29.8 µM (active). Moreover, the Potency entry in test [12] was “inactive”.

For the molecule `O=C1CCCC(=O)O1`, the result in test [1], in test [2], in test [3], in test [4], in [5] and in test [6] was inactive. The call in test [7], in test [8] and in test [9] was inactive. The Potency entry in test [10], in test [11], in test [12] and in test [16] was “inactive” each time.

For `CCOC(=O)/C=C/c1ccccc1`, the result in test [1], in [2], in test [3], in test [4], in test [5] and in [6] was inactive. In addition, the call in test [7], in [8] and in test [9] was inactive. The Potency result in [10], in test [11], in [18], in test [12] and in [16] was “inactive” each time.

With `O=C(O)C(=O)Cc1ccccc1`, the molecule was called inactive in test [1], in test [2], in test [3], in test [4], in test [5] and in test [6]. The outcome in test [7], in test [8], in test [19], in [9], in test [14] and in test [15] was inactive. In addition, the Potency entry in [10], in [11], in test [18], in test [12], in [13] and in test [16] was “inactive” in each case. Also, the Potency entry in test [17] is “inactive”.

As to `CCCCCCCCCCCCCC`, the molecule was called inactive in test [1], in test [2], in test [3], in [4], in test [5] and in test [6]. The molecule was classed as inactive in [7], in test [8] and in test [9]. Moreover, the Potency result in [10], in test [11], in test [18] and in test [16] was “inactive” in each case.

With `CN1CCN(CC(=O)N2c3ccccc3C(=O)Nc3cccnc32)CC1`, the outcome in test [1], in test [2], in test [3], in [4], in test [5] and in test [6] was inactive. Further, the molecule was called inactive in test [7] and in test [8]. Besides, the Potency result in test [20], in test [10], in test [11], in test [18] and in test [16] was “inactive” in each case.

`CC/C=C\CC1=C(C)CCC1=O`: the call in test [1], in [2], in test [3], in [4], in test [5] and in [6] was inactive. Further, the outcome in test [7], in test [8], in test [9], in test [14] and in test [15] was inactive. Also, the Potency result in test [10], in test [11], in test [12] and in test [16] was “inactive” each time.

With `CC1(CO)CN(c2ccccc2)NC1=O` (stereo not drawn), the call in test [1], in [2], in test [3], in test [4], in test [5] and in test [6] was inactive. The outcome in [7], in [8], in test [9] and in test [15] was inactive. For the same molecule, the Potency result in test [10], in test [11], in test [18], in test [12], in test [13] and in test [16] was “inactive” throughout. Further, the Potency entry in test [17] is “inactive”.

With `NNc1nnc(NN)c2ccccc12`, the molecule was called inactive in test [1], in test [2], in test [3], in test [4], in test [5] and in test [6]. Moreover, the result in test [7], in test [8] and in test [9] was inactive. The Potency result in test [10], in test [11], in [18], in [12] and in test [16] was “inactive” throughout.

`Cc1cc2cc3c(C)cc(=O)oc3c(C)c2o1`: the fluorescence, % of fluorescein in test [1] is 0.0223% [at 18.6 µM]. For the same molecule, the fluorescence, % of fluorescent control in test [2] was 1.37% [at 18.6 µM]; in test [4], 0.147% [at 18.6 µM]; in [6], 1.64% [at 18.6 µM]; in [8], 1.96% [at 18.6 µM]. Besides, the activity change in test [3] was -0.0015% [at 18.6 µM]. Besides, the fluorescence, % of Rose Bengal in test [5] is -0.0947% [at 18.6 µM]. Moreover, the fluorescence, % of fluorescein control in test [7] was -0.0028% [at 18.6 µM]. Besides, the result in [9] was inactive. Also, the Potency entry in [10], in test [11], in [18], in test [12] and in [16] was “inactive” in each case.

Regarding `COc1nccnc1NS(=O)(=O)c1ccc(N)cc1`, the outcome in test [1], in [2], in test [3], in test [4], in test [5] and in [6] was inactive. The molecule was classed as inactive in [7], in test [8], in test [9], in test [14] and in test [15]. Moreover, the Potency result in test [10], in test [11], in [18], in test [12], in [16] and in test [17] was “inactive” in each case.

Regarding `CN(CCOc1ccc(NS(C)(=O)=O)cc1)CCc1ccc(NS(C)(=O)=O)cc1`, the molecule was called inactive in test [1], in test [2], in test [3], in test [4], in test [5] and in test [6]. The result in test [7], in [8] and in test [9] was inactive. The figures for the Potency in [20] and in test [18] were 7.56 µM (active) and 13.3 µM (active), respectively. Besides, the Potency result in [12] and in test [16] was “inactive” throughout.

Take `Nc1ccc(S(=O)(=O)Nc2ccc(Cl)nn2)cc1`: the molecule was classed as inactive in test [1], in test [2], in test [3], in test [4], in test [5] and in [6]. The outcome in test [7], in test [8], in [9], in test [14] and in [15] was inactive. For the same molecule, the Potency result in test [10], in test [11], in test [18], in [12], in test [13] and in [16] was “inactive” throughout. For the same molecule, the Potency entry in test [17] is “inactive”.
